Bioassay records deposited in PubChem by National Center for Advancing Translational Sciences (NCATS).
Apoferritin bind: binds horse apoferritin like a general anesthetic; apoferritin/1-aminoanthracene competitive binding, fluorescence; Potency, µM (doses to about 77.5 µM), usual class: inhibitors; 350,000 tested, 0.074% active; AID 485281; further: nearly all actives have a fitted effect of over 20% in size
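Horse-spleen apoferritin (10 uM) was mixed with 50% saturated 1-aminoanthracene in PBS, exposed to compounds for 10 min at room temperature, and read for fluorescence (ex 380 nm, em 535 nm). Competitive displacement was fitted with a four-parameter Hill equation.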
PKM2 act: activators of human pyruvate kinase M2; purified PKM2, Kinase-Glo ATP luminescence, activation; response scale: 0% is enzyme alone, no compound; Potency, µM (highest dose often 57.5 µM), hits mostly activators; 260,000 tested, 0.34% active; AID 1631; further: nearly all actives have a fitted effect of over 55% in size
Target sequence (P14618 whole entry, looked up): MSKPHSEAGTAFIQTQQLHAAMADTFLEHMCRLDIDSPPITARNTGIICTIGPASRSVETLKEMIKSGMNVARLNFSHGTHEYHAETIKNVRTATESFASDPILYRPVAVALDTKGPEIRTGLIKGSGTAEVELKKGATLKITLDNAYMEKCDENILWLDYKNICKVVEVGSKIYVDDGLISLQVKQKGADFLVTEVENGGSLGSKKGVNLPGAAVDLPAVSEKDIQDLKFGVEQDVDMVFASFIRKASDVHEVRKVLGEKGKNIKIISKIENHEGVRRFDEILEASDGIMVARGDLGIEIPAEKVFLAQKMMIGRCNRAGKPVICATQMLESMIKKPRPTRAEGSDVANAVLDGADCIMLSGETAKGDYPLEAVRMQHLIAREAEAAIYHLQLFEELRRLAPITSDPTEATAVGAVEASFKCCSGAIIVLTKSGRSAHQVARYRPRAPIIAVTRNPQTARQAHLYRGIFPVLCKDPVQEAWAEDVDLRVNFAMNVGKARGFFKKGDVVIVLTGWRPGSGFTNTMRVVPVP
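Kinase-Glo luminescence reports ATP generated from ADP (0.1 mM) and PEP (0.5 mM) by purified hPK-M2 after 1 h at room temperature, pH 7.2 imidazole buffer; intermediate enzyme activity allows detecting inhibitors and activators.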
Integrin act MD: integrin-mediated muscular dystrophy alleviation activation. alpha7betagal myoblasts, beta-gal FDG fluorescence, 48 h. Potency, µM (doses to about 38.3 µM), usual class: activators. 350,000 tested, 0.064% active. AID 624291; further: nearly all actives have a fitted effect of over 60% in size
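Alpha7betagal+/- myoblasts (passage 13) were plated 16-24 hr, then exposed to compounds (1:260 dilution of DMSO stock) for 48 hours at 37C. After MPER lysis, β-galactosidase reporter activity was read as FDG fluorescence (ex 480/em 540) after 30 minutes.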
BRCA1 expr act: activators of BRCA1 expression; MCF7-BRCA1-FFLuc reporter, luminescence, 48 h; response scale: scaled: vehicle 0%, 10 µM genistein 100%; Potency, µM (titrated, usually from 46.1 µM), hits mostly activators; 380,000 tested, 1.1% active; AID 624202; further: nearly all actives have a fitted effect of over 80% in size
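Luminescence from a BRCA1-driven firefly luciferase in MCF7 cells was the read-out, taken 15 min after substrate addition following 48 h compound exposure at 37 °C. Data were normalized to a 10 microM genistein control and DMSO vehicle.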
IL-2 act: IL-2 activation; IL-2 activation reporter assay, cell-based qHTS; stimulated with anti-CD3/CD4/CD28 beads; in transgenic mouse T cells; activation, % (series mostly up to about 46 µM); 360,000 tested, 0.065% active; in the data active means activation above about 50%; inconclusive means mostly about 30% to 49%
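Readout is EGFP and DsRed signal by fluorescent plate cytometry after 18 h at 37 degrees C. Transgenic mouse T cells (750/well) received compound for 60 min before bead stimulation (anti-CD3, anti-CD4, anti-CD28); memory T cells served as non-tolerant control.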
Large screens that a line does not name were inactive. Only some compounds are listed: those with a hit (about 1.3% of all), similar ones and a draw of the others. Unless noted, the call rests on the fitted dose curve; in most records, active means well fitted curve in the direction sought with a large enough effect; inconclusive means small, poorly fitted or top-dose-only effect, or another doubt; inactive means no such curve, though single readings can be large; an effect the other way counts as inactive or inconclusive.

CCC(C)NC(=O)c1ccc2nc(-c3ccco3)c(-c3ccco3)nc2c1 (stereo not given)	none (no result: Apoferritin bind, PKM2 act, Integrin act MD, IL-2 act)
CCCC(=O)Nc1cc(C(=O)NCc2ccccc2)ccc1S(=O)(=O)c1ccc(Cl)cc1	none (no result: PKM2 act, Integrin act MD, BRCA1 expr act, IL-2 act)
Clc1nc(Nc2ccccc2)nc(Nc2ccccc2)n1	Integrin act MD inconclusive
CC(=O)Nc1ccc(C=CC=Cc2cccc([N+](=O)[O-])c2)cc1	BRCA1 expr act 5µM (no result: Apoferritin bind, PKM2 act)
O=C(Nc1nc(-c2ccc(Cl)cc2Cl)cs1)C1CCCO1 (stereo not given)	none
COc1ccccc1NS(=O)(=O)c1cc2c(cc1C)NC(=O)CO2	PKM2 act 7.08µM
CC[C@@H](C)[C@@H](CO[C@@H](Cc1ccccc1)C(=O)N[C@@H](CCS(C)(=O)=O)C(=O)OC(C)C)NC[C@@H](N)CS	none (no result: PKM2 act, Integrin act MD, BRCA1 expr act, IL-2 act)
COc1cc2c(NC3CCN(C)CC3)nc(N3CCCN(C)CC3)nc2cc1OCCCN1CCOCC1	none (no result: Apoferritin bind, PKM2 act, Integrin act MD, IL-2 act)
COc1ccc(/C=N/n2c(N)nc3ccccc32)cc1OC	none
CN(C)c1ccc(NC(=O)CN2CCc3ccccc3C2)cc1	BRCA1 expr act 11µM
O=C(N/N=C1\CCCc2ccccc21)c1ccccc1Cl	BRCA1 expr act 10µM
COc1ccc(C2/C=C\CN(CC3CC3)C(Cc3ccccc3)C(=O)N2Cc2ccc(F)cc2)cc1 (stereo not given)	none (no result: PKM2 act, Integrin act MD, BRCA1 expr act, IL-2 act)
COc1cccc(/C(C)=N/N=C(\C)c2cccc(OC)c2)c1	Apoferritin bind inconclusive, BRCA1 expr act 3.2µM
O=C(O)c1ccc(-c2c3nc(c(-c4ccc(C(=O)O)cc4)c4ccc([n-]4)c(-c4ccc(C(=O)O)cc4)c4nc(c(-c5ccc(C(=O)O)cc5)c5ccc2[n-]5)C=C4)C=C3)cc1.[Mn+3]	none (no result: PKM2 act, Integrin act MD, BRCA1 expr act, IL-2 act)
Cc1cc(NC(=O)c2cc(-c3cccc(Cl)c3)on2)nn1Cc1ccc(Cl)cc1	none (no result: PKM2 act, Integrin act MD, BRCA1 expr act, IL-2 act)
O=C(CCCc1nc2ccccc2s1)N1CCN(c2ccccc2)CC1	PKM2 act inconclusive
Cc1ccc(-c2ccc(CCC(=O)O)n2-c2cccc(C(=O)O)c2)cc1	BRCA1 expr act 7.1µM (no result: PKM2 act)
CC(=O)c1cc2c(=O)c3cc(C)ccc3oc2nc1C	BRCA1 expr act 11µM
Cn1c(-c2ccc(C=O)s2)nc2ccccc21	BRCA1 expr act 11µM
O=C(Nc1cccc(OCc2cc(=O)n3ccccc3n2)c1)c1ccccc1Br	none (no result: PKM2 act, Integrin act MD, BRCA1 expr act, IL-2 act)
CCOC(=O)c1nnc2cc(-c3ccccc3)nn2c1C	BRCA1 expr act 6.31µM
O=C(NCc1ccccc1)c1cc(-c2ccco2)on1	BRCA1 expr act 11µM
O=C(CSc1nc2ccccc2c(=O)n1NC(=O)c1ccccc1)c1ccc(Cl)cc1	Apoferritin bind inconclusive, BRCA1 expr act 14µM
CCN(CC)c1ccc(NC(=O)/C=C\c2ccccc2Cl)cc1	Apoferritin bind inconclusive, BRCA1 expr act 3.16µM
CC(Sc1ncnc2sc(-c3ccccc3)cc12)C(N)=O (stereo not given)	BRCA1 expr act 10µM
CN1C(=O)CSc2ccc(NC(=O)Nc3ccccn3)cc21	BRCA1 expr act 4µM
CC(=O)Nc1cccc(NC(=O)c2ccc3[nH]c(C)c(C)c3c2)c1	BRCA1 expr act 10µM
CC(=O)Nc1ccc(Oc2ccc([N+](=O)[O-])cc2Cl)cc1	Apoferritin bind 16µM
COc1ccc(-c2nnc3n2N=C(c2c(OC)cccc2OC)CS3)cc1OC	none (no result: PKM2 act, Integrin act MD, BRCA1 expr act, IL-2 act)
Cc1cc2[nH]c(=O)c(=O)[nH]c2cc1S(=O)(=O)Nc1ccccc1F	PKM2 act 10µM
COc1cc2c3nnc(-c4ccccc4)c-3cn(Cc3ccccc3F)c2cc1OC	IL-2 act 176
N/C(=N\OC(=O)c1csnn1)c1ccc(C(F)(F)F)cc1	BRCA1 expr act 11µM
CCOc1ccc(C(=O)Nc2ccc(C(=O)OCc3cc(=O)n4nc(CC)sc4n3)cc2)cc1	none (no result: PKM2 act, Integrin act MD, BRCA1 expr act, IL-2 act)
Cc1cc(C)cc(NC(=O)Cc2c(C(=O)O)c(C)cn2C)c1	none (no result: PKM2 act, Integrin act MD, BRCA1 expr act, IL-2 act)
CCc1nc(Sc2nnnn2-c2ccccc2)c2c3c(sc2n1)CCCC3	PKM2 act 10µM
COc1cccc(C2=Nn3c(nnc3-c3cccc(OC)c3OC)SC2)c1	none (no result: PKM2 act, Integrin act MD, BRCA1 expr act, IL-2 act)
